Mcl-1 Bim block: inhibitors of Bim-Mcl-1 interaction, human; Q07820; Bead-based flow cytometry, Bim peptide-Mcl-1 binding; inhibition, % at 10 µM; hit rate 0.1% among 190,000; AID 1009; in the data active means inhibition above about 40%;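 further: 0% = no compound tracer wells and 100% = peptide blocker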
Mcl1-Bid inh: Mcl-1/Bid interaction inhibition | inhibition, % at 21.7 µM | hit rate 0.97% among 220,000 | Q07820 | TR-FRET Mcl-1/Bid-Dy647 peptide binding, 1536-well;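 active means compounds that cut the binding signal by more than half at the single screening dose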;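 further: His-tagged Mcl-1 with europium anti-His antibody binding Bid BH3 peptide; 0% = Mcl-1 plus peptide wells and 100% = peptide-only wells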
Bcl-xL primary: Bcl-xL (human) inhibition | hit rate 0.7% among 320,000 | GST-Bcl-xL / FITC-Bim BH3 peptide fluorescence polarization | inhibition, % at 10.9 µM | AID 2129;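 active means inhibition above the mean of all tested compounds plus 3 SD, cutoff set per campaign, cut at about 30% in these data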;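 further: 0% = DMSO wells and 100% = unlabeled Bim-BH3 peptide competitor; inhibitors lower millipolarization by displacing the labeled peptide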
MCL1 BIM primary: inhibitors of human MCL1 binding to BIM-BH3 peptide. Q07820. GST-MCL1 / FITC-Bim-BH3 fluorescence polarization. inhibition, % at 10.9 µM. hit rate 0.68% among 320,000. AID 2057;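 active means inhibition above the mean inhibition of all tested compounds plus 3 SD, set per campaign, cut at about 40% in these data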;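 further: 0% = DMSO wells and 100% = unlabeled Bim-BH3 peptide control; higher means more loss of mP so more displacement of Bim peptide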
Mcl1-Noxa inh: disrupts binding of human Mcl-1 to Noxa peptide; Q07820; TR-FRET Mcl-1/Noxa peptide binding, 2 h; inhibition, % at 21.7 µM; hit rate 1.5% among 220,000;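 active means compounds that cut the protein-peptide binding signal by more than 50% relative to plate controls in a single-dose test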;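 further: His-tagged Mcl-1 with rhodamine Noxa BH3 peptide and terbium anti-His antibody; 0% = Mcl-1 plus Noxa peptide wells and 100% = peptide-only wells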
GLD-1 TGE inh: GLD-1-TGE RNA interaction inhibition (C. elegans); Q17339; purified GLD-1 + fluorescein TGE RNA, fluorescence polarization; inhibition, % at 5.96 µM; hit rate 0.44% among 320,000; AID 2280;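 active means percent inhibition above a per-plate cutoff, the plate mean of test compounds plus 3 SD, cut at about 30% in these data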;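 further: 0% = DMSO wells with GLD-1 and probe and 100% = wells lacking GLD-1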
Target sequence (Q17339 whole entry, looked up): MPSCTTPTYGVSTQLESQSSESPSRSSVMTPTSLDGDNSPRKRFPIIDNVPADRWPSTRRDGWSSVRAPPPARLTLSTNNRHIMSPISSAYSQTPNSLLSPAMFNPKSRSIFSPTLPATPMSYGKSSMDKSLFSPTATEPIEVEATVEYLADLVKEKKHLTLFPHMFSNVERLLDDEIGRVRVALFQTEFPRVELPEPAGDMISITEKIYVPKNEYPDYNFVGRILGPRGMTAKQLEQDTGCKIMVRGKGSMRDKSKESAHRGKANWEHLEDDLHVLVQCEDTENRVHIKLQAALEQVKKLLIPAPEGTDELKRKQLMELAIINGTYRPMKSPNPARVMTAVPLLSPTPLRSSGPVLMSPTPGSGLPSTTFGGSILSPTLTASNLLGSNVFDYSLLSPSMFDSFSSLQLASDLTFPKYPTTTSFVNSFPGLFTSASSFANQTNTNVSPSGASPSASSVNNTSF
Starred values were filed as active, the others as inactive. Most compounds without a hit are left out; they make up all but 2.3% or so of the library.

CN(CC(=O)Nc1ccccc1Cl)C(=O)CCc1nc2ccccc2c(=O)[nH]1 was read as Bcl-xL primary 31*, MCL1 BIM primary 31 and GLD-1 TGE inh 25.
For O=C(CNC(=O)c1cccs1)N/N=C/c1ccc(O)cc1O the results were Mcl-1 Bim block 0, Mcl1-Bid inh -49, Bcl-xL primary 10, MCL1 BIM primary 15, Mcl1-Noxa inh 2 and GLD-1 TGE inh 6.
For CCOC(=O)C1=C(C)NC(=S)NC1/C=C/c1ccccc1 (stereo unspecified) the results were Mcl-1 Bim block 5, Mcl1-Bid inh -62, Bcl-xL primary -4, MCL1 BIM primary 1, Mcl1-Noxa inh 19 and GLD-1 TGE inh 3.
Screening N=c1oc2cc(O)ccc2cc1C(=O)Nc1ccccn1 returned Mcl-1 Bim block 0, Mcl1-Bid inh -20, Bcl-xL primary 9, MCL1 BIM primary -7, Mcl1-Noxa inh 13 and GLD-1 TGE inh 7.
`CC(Sc1nc2sc3c(c2c(=O)n1-c1ccccc1)CCCC3)C(=O)O` (stereo unspecified) gave Mcl1-Bid inh 8, Bcl-xL primary 5, MCL1 BIM primary 6, Mcl1-Noxa inh 2 and GLD-1 TGE inh -2.
For CNC(=O)NC1CCCc2ccccc21 (stereo unspecified) the results were Mcl-1 Bim block -2, Mcl1-Bid inh 3, Bcl-xL primary 1, MCL1 BIM primary -4, Mcl1-Noxa inh 92* and GLD-1 TGE inh 4.
`O=C(Nc1nc(-c2ccccn2)cs1)c1ccc(Cl)s1` gave Mcl-1 Bim block 0, Mcl1-Bid inh -51, Bcl-xL primary 9, MCL1 BIM primary 10, Mcl1-Noxa inh -82 and GLD-1 TGE inh -5.
COc1ccc(OC(=O)c2ccncc2)cc1 was read as Mcl-1 Bim block 0, Mcl1-Bid inh 99*, Bcl-xL primary 6, MCL1 BIM primary 7, Mcl1-Noxa inh 6 and GLD-1 TGE inh 3.
For Cc1cccc(N=C2NC(=O)/C(=C/C=C/c3ccco3)S2)c1C the results were Mcl-1 Bim block 7, Mcl1-Bid inh 92*, Bcl-xL primary 9, MCL1 BIM primary 21, Mcl1-Noxa inh 114* and GLD-1 TGE inh 0.
Screening Cc1c(CN2CCCCC2)c(O)n(CCCO)c(=O)c1C#N returned Mcl-1 Bim block 0, Mcl1-Bid inh -6, Bcl-xL primary 35*, MCL1 BIM primary 35, Mcl1-Noxa inh 29 and GLD-1 TGE inh 27.
`O=C(NCCc1ccccc1F)N[C@@H](Cc1ccccc1)C(=O)O` gave Bcl-xL primary 1, MCL1 BIM primary 5 and GLD-1 TGE inh -3.
`CC(C)=CCc1c(O)cc2oc3c(CC=C(C)C)c(O)c(O)c(CC=C(C)C)c3c(=O)c2c1O` gave Mcl1-Bid inh -51, Bcl-xL primary 2, MCL1 BIM primary 13, Mcl1-Noxa inh 60* and GLD-1 TGE inh 10.
Screening O=C(Nc1ccc2c(c1)nc1n2CCSC1)c1ccco1 returned Mcl-1 Bim block -1, Mcl1-Bid inh 5, Bcl-xL primary 6, MCL1 BIM primary 18, Mcl1-Noxa inh 60* and GLD-1 TGE inh -8.
N=c1c(C(=O)NCc2ccco2)cc2c(=O)n3ccccc3nc2n1CC1CCCO1 (stereo unspecified) was read as Bcl-xL primary 30, MCL1 BIM primary 31 and GLD-1 TGE inh 17.
CC(C)C(NC(=O)c1ccc(C(C)(C)C)cc1)C(=O)OCC(=O)NC(=O)Cc1ccccc1 (stereo unspecified) was read as Mcl-1 Bim block -8, Mcl1-Bid inh 8, Bcl-xL primary -1, MCL1 BIM primary -2, Mcl1-Noxa inh 15 and GLD-1 TGE inh 10.
For O=c1c2ccccc2sn1-c1cc(S(=O)(=O)N2CCOCC2)ccc1N1CCOCC1 the results were Mcl-1 Bim block -8, Mcl1-Bid inh -27, Bcl-xL primary -5, MCL1 BIM primary 13, Mcl1-Noxa inh 75* and GLD-1 TGE inh 3.
For COC(=O)CCC(=O)OC1(C)C(=O)C2=CN(c3ccc(OC)cc3)C(c3ccc(OC)cc3)=CC2=C(Br)C1=O (stereo unspecified) the results were Bcl-xL primary 19, MCL1 BIM primary 13 and GLD-1 TGE inh 13.
`O=C(O)CCNC(=O)c1ccc(NC(=O)Cc2ccc(Cl)cc2)cc1` gave Mcl-1 Bim block -2, Mcl1-Bid inh -1, Bcl-xL primary 6, MCL1 BIM primary 6, Mcl1-Noxa inh 4 and GLD-1 TGE inh 2.
Screening Cc1ccc(C(=O)NCCCNC(=O)c2ccc(C)nc2)cc1 returned Bcl-xL primary 7, MCL1 BIM primary 1 and GLD-1 TGE inh 4.
Cc1cc(-c2nnc(SCC(=O)Nc3cccc(C)c3C)n2N)n[nH]1 was read as Bcl-xL primary 3, MCL1 BIM primary 5 and GLD-1 TGE inh -1.

Screening data (PubChem BioAssay)
